EBV gp42 inh: inhibitors of Epstein-Barr virus glycoprotein 42 | Q1HVG2 | Fluorescence polarization binding assay, mP read-out | inhibition, % (tested at 21.74 µM) | 220,000 tested, 0.42% active | AID 1085; in the data active = inhibition above about 50%
Target sequence (Q1HVG2 whole entry, looked up): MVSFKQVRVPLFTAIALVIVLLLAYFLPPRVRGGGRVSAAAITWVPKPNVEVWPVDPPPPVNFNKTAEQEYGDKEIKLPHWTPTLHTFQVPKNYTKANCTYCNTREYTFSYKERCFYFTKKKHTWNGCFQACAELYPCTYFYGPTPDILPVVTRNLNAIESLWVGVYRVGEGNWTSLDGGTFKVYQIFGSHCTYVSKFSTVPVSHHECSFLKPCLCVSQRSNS
MLLE-PAM2 inh: blocks PAM2 peptide binding to the PABP1 MLLE domain. P11940. GST-MLLE / FITC-PAM2 fluorescence polarization. inhibition, % at 20 µM. 360,000 tested, 0.36% active. AID 588489; in the data active = inhibition above about 35%, passing the limit was not always enough
eIF4H FP inh: inhibitors of RNA binding by human eIF4H; eIF4H fluorescence polarization binding assay; AID 2012; Q15056; inhibition, % at 35 µM; 290,000 tested, 0.94% active;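 also: calls also rest on retests at 20 µM and on dose response follow-up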
PABP FP inh: PABP-poly(A) binding inhibition; P11940; PABP-poly(A) RNA binding, fluorescence polarization; calls only at 35 µM; 290,000 tested, 1% active;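 also: calls also rest on retests at 20 µM and on dose response follow-up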
eIF4E 4G PPI: inhibitors of eIF4E and eIF4G interaction in translation initiation. P63073+Q04637. TR-FRET eIF4E-eIF4GI(517-606) binding, 2 h. inhibition, % at 21.7 µM. 220,000 tested, 0.37% active;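 active = inhibition above about 30%, limit read from the data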
Numbers stand for hits; ! = not confirmed by another sample; [ ] = remark or other dose. Sampled rows, rich in hits. Any-hit rate of the full collection: about 1.7%. Unless noted, no rule for the calls is given here.

For COc1ccc(NC(=S)Nc2ccc(F)cc2)cc1 the results were MLLE-PAM2 inh inactive, eIF4H FP inh inactive and PABP FP inh inactive.
CC(=O)Nc1ccc(NC(=S)NC(=O)c2ccc([N+](=O)[O-])cc2)cc1 was read as EBV gp42 inh inactive, MLLE-PAM2 inh 40, eIF4H FP inh inactive, PABP FP inh inactive and eIF4E 4G PPI inactive.
For Cc1cccc(OCc2nnc(SC(C)C(=O)O)n2-c2ccccc2)c1 (configuration not stated) the results were MLLE-PAM2 inh inactive, eIF4H FP inh inactive and PABP FP inh inactive.
Screening Cc1cc(C(=O)CSc2nnc(-c3ccc(OC(F)F)cc3)o2)c(C)n1Cc1cccs1 returned EBV gp42 inh inactive, MLLE-PAM2 inh inactive, eIF4H FP inh 57, PABP FP inh active and eIF4E 4G PPI inactive.
For Cc1ccc(S(=O)(=O)/N=C2/NC(=O)/C(=C\c3ccco3)S2)cc1 the results were EBV gp42 inh inactive, MLLE-PAM2 inh inactive, eIF4H FP inh 65.9, PABP FP inh active and eIF4E 4G PPI inactive.
COc1cc(/C=C(\C#N)C(=O)NCC2CCCO2)ccc1O (configuration not stated) was read as EBV gp42 inh inactive, MLLE-PAM2 inh inactive, eIF4H FP inh active, PABP FP inh active and eIF4E 4G PPI inactive.
For CCOC(=O)c1ccc(N2CSC3=C(C#N)C(c4cccs4)CC(=O)N3C2)cc1 (configuration not stated) the results were EBV gp42 inh inactive, MLLE-PAM2 inh inactive, eIF4H FP inh inactive, PABP FP inh inactive and eIF4E 4G PPI inactive.
For Cc1cc(C(=O)CSc2nnc(N)s2)c(C)n1Cc1cccs1 the results were EBV gp42 inh inactive, MLLE-PAM2 inh inactive, eIF4H FP inh inactive, PABP FP inh active and eIF4E 4G PPI inactive.
Screening CC(=O)c1ccc2c(c1)C1C=CCC1C(c1ccc(S(=O)(=O)N3CCOCC3)cc1)N2 (configuration not stated) returned EBV gp42 inh inactive, MLLE-PAM2 inh inactive, eIF4H FP inh inactive, PABP FP inh inactive and eIF4E 4G PPI inactive.
COc1ccc(NC(=S)NC23CC4CC(CC(C4)C2)C3)cc1OC was read as MLLE-PAM2 inh inactive, eIF4H FP inh inactive and PABP FP inh inactive.
Cc1ccc(C(c2cc(Cl)c3cccnc3c2O)N2CCN(C)CC2)cc1 (configuration not stated) was read as MLLE-PAM2 inh 48.2, eIF4H FP inh inactive and PABP FP inh inactive.
CC1(OC(=O)C2CCCC2)C(=O)C=C2C=C(c3ccsc3)N(Cc3ccccc3)C=C2C1=O (configuration not stated) was read as EBV gp42 inh inactive, MLLE-PAM2 inh inactive, eIF4H FP inh inactive, PABP FP inh inactive and eIF4E 4G PPI inactive.
Screening CN1CCN(c2ccc(-c3ccnn3C(=O)Nc3cccc(C(F)(F)F)c3)cc2)CC1 returned EBV gp42 inh inactive, MLLE-PAM2 inh inactive, eIF4H FP inh inactive, PABP FP inh inactive and eIF4E 4G PPI inactive.
Screening O=C(CSc1ccc(-c2ccco2)nn1)c1ccccc1 returned EBV gp42 inh inactive, MLLE-PAM2 inh inactive, eIF4H FP inh 101, PABP FP inh active and eIF4E 4G PPI inactive.
For CC(C)CC(NC(=O)c1ccccc1)C(=O)N/N=C/c1ccco1 (configuration not stated) the results were EBV gp42 inh inactive, MLLE-PAM2 inh inactive, eIF4H FP inh 58, PABP FP inh active and eIF4E 4G PPI inactive.
Screening O=[N+]([O-])c1c(Nc2ccc(O)cc2)cc(Cl)c2nonc12 returned MLLE-PAM2 inh 39.2, eIF4H FP inh inactive and PABP FP inh inactive.
COc1cc(/C=C2\SC(=S)N(NC(=O)c3cccnc3)C2=O)ccc1O was read as EBV gp42 inh inactive, MLLE-PAM2 inh inactive, eIF4H FP inh inactive, PABP FP inh inactive and eIF4E 4G PPI inactive.
For CN(C)C1=NC[C@H](Cc2ccccc2)N1CC1CCCCCC1 the results were MLLE-PAM2 inh inactive.
Screening Cc1nc(-c2ccc(S(=O)(=O)Oc3ccccc3Cl)s2)cs1 returned EBV gp42 inh inactive, MLLE-PAM2 inh inactive, eIF4H FP inh inactive, PABP FP inh inactive and eIF4E 4G PPI inactive.
`Cc1ccnc(SCC(=O)N2CCc3ccccc32)n1` gave MLLE-PAM2 inh inactive, eIF4H FP inh inactive and PABP FP inh inactive.
For O=C(NCc1ccc(Cl)nc1)c1ccc2nc([C@@H]3O[C@H](CO)[C@H](O)[C@H](O)[C@H]3O)[nH]c2c1 the results were MLLE-PAM2 inh inactive.
For Cn1ncc2c(=O)[nH]c(N)nc21 the results were MLLE-PAM2 inh inactive.
For COc1ccc2nc3cc(Cl)ccc3c(C#N)c2c1 the results were EBV gp42 inh inactive, MLLE-PAM2 inh 54, eIF4H FP inh inactive, PABP FP inh inactive and eIF4E 4G PPI inactive.
For O=C(NC(=S)N1CCCC1)c1ccccc1F the results were MLLE-PAM2 inh 44.
For O=C(c1ccccc1)N1CCN(c2nc3ccc([N+](=O)[O-])cc3s2)CC1 the results were EBV gp42 inh inactive, MLLE-PAM2 inh inactive, eIF4H FP inh inactive, PABP FP inh inactive and eIF4E 4G PPI inactive.
Screening COCCN1C[C@@H](CO)O[C@@H](n2cnc3c(NCCCO)ncnc32)C1 returned MLLE-PAM2 inh inactive.
O=C(O)CSc1cc(C(=O)c2ccccc2O)cn2c(=O)c3c4c(sc3nc12)CCCC4 was read as EBV gp42 inh 69, MLLE-PAM2 inh inactive, eIF4H FP inh inactive, PABP FP inh inactive and eIF4E 4G PPI inactive.
For Cn1nc(-c2ccccc2)c2nc3ccccc3nc21 the results were EBV gp42 inh 126, MLLE-PAM2 inh inactive, eIF4H FP inh inconclusive, PABP FP inh inconclusive and eIF4E 4G PPI inactive.
For COc1ccc(Sc2nnc(Cc3ccccc3)c3ccccc23)cc1 the results were EBV gp42 inh inactive, MLLE-PAM2 inh 39.8, eIF4H FP inh inactive, PABP FP inh inactive and eIF4E 4G PPI inactive.
CCC12CCCN3CCc4c(n(c5ccccc45)C(O)(C(=O)OC)C1)C32 (configuration not stated) was read as EBV gp42 inh inactive, MLLE-PAM2 inh inactive, eIF4H FP inh 96, PABP FP inh active and eIF4E 4G PPI inactive.
Screening Fc1cccc(Cl)c1CNc1ccc(N2CCCC2)cc1 returned EBV gp42 inh inactive, MLLE-PAM2 inh inactive, eIF4H FP inh inactive, PABP FP inh inactive and eIF4E 4G PPI 34.7.
`S=c1nc2c(n[nH]1)c1ccccc1n2CCc1ccccc1` gave MLLE-PAM2 inh 39, eIF4H FP inh inactive and PABP FP inh inactive.
CN(NC(=O)c1ccco1)c1nc2ccccc2nc1C(F)(F)F was read as EBV gp42 inh inactive, MLLE-PAM2 inh inactive, eIF4H FP inh active, PABP FP inh active and eIF4E 4G PPI inactive.
Screening O=C(NC1CCCCC1)C(Cc1ccccc1)NS(=O)(=O)c1cccs1 (configuration not stated) returned EBV gp42 inh inactive, MLLE-PAM2 inh inactive, eIF4H FP inh inactive, PABP FP inh inactive and eIF4E 4G PPI inactive.
Cc1cccc(CNC(=O)C2CCC(=O)N(Cc3ccccc3F)C2)n1 (configuration not stated) was read as MLLE-PAM2 inh inactive, eIF4H FP inh inactive and PABP FP inh inactive.
For CC1Cc2c([nH]c3ccccc23)C2c3ccccc3CN12 (configuration not stated) the results were MLLE-PAM2 inh inactive, eIF4H FP inh inactive and PABP FP inh inactive.
CCOCC(=O)Nc1nc2ccc(C)cc2s1 was read as EBV gp42 inh inactive, MLLE-PAM2 inh 41, eIF4H FP inh inactive, PABP FP inh inactive and eIF4E 4G PPI inactive.
Screening COc1cc2c(cc1OC)C(O)=CC(=O)C2=O returned MLLE-PAM2 inh inactive.
